Values joined by “and” are separate entries in the source; they are usually repeats but may differ in a detail not shown here. Equal entries are not always repeated. Where a structure was tested more than once in an assay, its records may differ in their call. Active and inactive are the calls of the source. Rule for the calls: active = hit-call score of the fitted dose curve at least 0.9, where 1 is the maximum; inactive = score below 0.9.
assay: ATG_NRF2_ARE_CIS: Attagene CIS-FACTORIAL HepG2 Assay for human Nuclear Factor Erythroid 2 Related Factor 2 (NFR2) response to Antioxidant Response Elements (ARE) (AID 2282992); conditions: HepG2 Attagene ARE/NRF2 reporter, transcription factor activity; actives raise or lower the signal
Procedure: ATG_CIS is a cell-based, multiplexed-readout assay that uses HepG2, a human liver cell line, with measurements taken at 24 hours after chemical dosing in a 24-well plate.ATG_NRF2_ARE_CIS is one of 52 assay component(s) measured or calculated from the ATG_CIS assay. It is designed to make measurements of mRNA induction, a form of inducible reporter, as detected with fluorescence intensity signals by Reverse transcription polymerase chain reaction (RT-PCR) and Capillary electrophoresis technology.Data from the assay component ATG_NRF2_ARE_CIS was analyzed into 1 assay endpoint. This assay endpoint, ATG_NRF2_ARE_CIS, was analyzed with bidirectional fitting relative to DMSO as the negative control and baseline of activity. Using a type of inducible reporter, measures of mRNA for gain or loss-of-signal activity can be used to understand the reporter gene at the transcription factor-level as they relate to the gene NFE2L2. Furthermore, this assay endpoint can be referred to as a primary readout, because this assay has produced multiple assay endpoints where this one serves a reporter gene function. To generalize the intended target to other relatable targets, this assay endpoint is annotated to the dna binding intended target family, where the subfamily is basic leucine zipper.
Human liver HepG2 cells are transiently transfected with multiple reporter transcription units (MRTUs) in 6-well plates using FuGene 6 reagent (Roche; 3 ml FuGene/1 mg DNA). The MRTU constructs are regulated by a cis-regulating element (promoter). […] A major difference between the CIS and TRANS system is that in CIS activities of endogenous TFs are measured, whereas the TRANS assay evaluates changes in activities of exogenous, chimeric NR-Gal4 proteins. […] At the end of 24 hour incubation, total RNA was isolated using TriZol reagent (Invitrogen). The isolated RNA is then reverse-transcribed using oligo(dT) primer and Mo-MLV reverse transcriptase (Invitrogen) with DNAse I (Ambion) treatment for 30 min. The one-tenth of the produced cDNA was amplified by PCR using Taq DNA polymerase (Invitrogen) and two reporter sequence-specific primers. The PCR products were fluorescently labeled by primer extension with 6-arboxyfluorescein (6-FAM) 5'-labeled reporter sequence-specific primer (2 min at 95 C, 20 s at 68 C and 10 min at 72 C) and these products were digested with 5U of HpaI (New England Biolabs) for 2h at 37 C. The fragments were purified using Qiaquick PCR columns (Qiagen), analyzed on an ABI 3130xL genetic analyzer (Applied Biosystems) with peak positions identified by using a set of X-rhodamine (ROX)-labeled MapMarker1000 molecular weight standards (BioVentures). The raw capillary electrophoresis data was processed using Attagraph software (Attagene).

outcome, inactive:
CC(C)(O)C(=O)c1ccccc1
CC(C)[C@@H]1CC[C@@H](C)C[C@H]1O
NC(=NCCCCCCN=C(N)/N=C(\N)Nc1ccc(Cl)cc1)/N=C(\N)Nc1ccc(Cl)cc1
FC(F)(F)N1C(F)(F)C(F)(F)OC(F)(F)C1(F)F
FC(F)(F)C1(F)C(F)(F)C(F)(F)C(F)(F)C(F)(C(F)(F)F)C1(F)F (stereo not given)
O=C(O)CCC(F)(F)C(F)(F)C(F)(F)C(F)(F)C(F)(F)F
CC1CCC(CO)CC1 (stereo not given)
CCCCCCOC(=O)c1ccc(O)cc1
C=CC(F)(F)C(F)(F)C(F)(F)C(F)(F)F
O=C(O)c1cccc(C(=O)O)n1
FC(OC(F)(F)C(F)(F)C(F)(F)F)C(F)(F)F (stereo not given)
O=C1NS(=O)(=O)c2ccccc21
CCN(CCC#N)c1ccccc1
Cc1cc(=O)oc2cc(O)ccc12
C=C(c1ccc(C(=O)O)cc1)c1cc2c(cc1C)C(C)(C)CCC2(C)C
O=C(c1cc(O)c(O)c(O)c1)c1ccc(O)c(O)c1O
C=CCOCC(CO)(CO)CO
Cc1ccccc1C(OCCN(C)C)c1ccccc1 (stereo not given)
O=CC(F)(F)C(F)(F)C(F)(F)F
CC(C)C=O
CCOC(OCC)C(=O)c1ccccc1
Cc1ccc(C)c(S(=O)(=O)O)c1
O=CC(F)(F)C(F)(F)C(F)(F)C(F)F
CCO[Si](C)(C)OCC
CCC(C)c1ccccc1O (stereo not given)

AC50, active:
NC(=NCCCCCCN=C(N)/N=C(\N)Nc1ccc(Cl)cc1)/N=C(\N)Nc1ccc(Cl)cc1 2.26 µM
O=C(NCc1ncc(C(F)(F)F)cc1Cl)c1c(Cl)cccc1Cl 1.97 µM
Cc1ccc2ccc3ccc(C)cc3c2c1 61.3 µM
O=c1cc(-c2ccccc2)oc2ccc3ccccc3c12 182 nM and 134 nM
C=COC(=O)C(C)(C)CCCCCC 142 µM
Cc1ccc(C(=O)c2ccccc2)cc1 28 µM
C=CC(=O)OCCC(F)(F)C(F)(F)C(F)(F)C(F)(F)C(F)(F)C(F)(F)C(F)(F)C(F)(F)F 22.1 µM
CC(C)(C)c1ccc(CCC=O)cc1 130 µM
Oc1cc2ccccc2cc1O 100 µM
O=C(CC(=O)C(F)(F)C(F)(F)C(F)(F)F)c1cccs1 12.9 µM and 20.2 µM
Cc1ccccc1C(OCCN(C)C)c1ccccc1 (stereo not given) 71.4 µM
CC1=CC(=O)c2ccccc2C1=O 5.04 µM
CC(C)C=O 64.6 µM
CCc1ccccc1O 37.1 µM
CCC(C)c1ccccc1O (stereo not given) 74.7 µM
